In PubChem BioAssay (NCATS):
Records with an inconclusive call do not appear. Activity calls are given as the source filed them. Calls follow the shape of the dose curve; as a rule, active = well fitted inhibition curve with a large enough effect; inconclusive = small, poorly fitted or top-dose-only effect; inactive = flat fitted curve, though single readings scatter.

Tests used:
Assay in all cases: qHTS profiling for inhibitors of Plasmodium falciparum proliferation (AID 504749); also: nearly all actives have a fitted effect of over 60% in size
Settings in all cases: P. falciparum in erythrocytes, SYBR Green DNA, 72 h; series mostly up to 28.7 µM
CP265 = system: CP265
How it was run: (§1)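 Readout was DNA-dye fluorescence from lysed cultures, ex 485/em 535 nm. Parasitized red cells had grown 72 h with compound; data scaled between 0.29 uM artemisinin and DMSO wells and corrected using vehicle-only plates.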

CP266 = system: CP266
How it was run: as §1

CP268 = system: CP268
How it was run: as §1

CP269 = system: CP269
How it was run: as §1

CP286 = system: CP286
How it was run: as §1

CP291 = system: CP291
How it was run: as §1

CP297 = system: CP297
How it was run: as §1

CP305 = system: CP305
How it was run: as §1

CP325 = system: CP325
How it was run: as §1

CP329 = system: CP329
How it was run: as §1

CP335 = system: CP335
How it was run: as §1

DFO2036 = system: DFO2036
How it was run: as §1

DIV14 = system: DIV14
How it was run: as §1

DIV17 = system: DIV17
How it was run: as §1

DIV30 = system: DIV30
How it was run: as §1

Dd2 = system: Dd2
How it was run: as §1

ECU = system: ECU
How it was run: as §1

HB3 = system: HB3
How it was run: as §1

ICS = system: ICS
How it was run: as §1

N140 = system: N140
How it was run: as §1

P93_24 = system: P93_24
How it was run: as §1

P94_40 = system: P94_40
How it was run: as §1

PAD = system: PAD
How it was run: as §1

PC15 = system: PC15
How it was run: as §1

PC26 = system: PC26
How it was run: as §1

SC27B = system: SC27B
How it was run: as §1

TAB109 = system: TAB109
How it was run: as §1

TAB113 = system: TAB113
How it was run: as §1

TAB165 = system: TAB165
How it was run: as §1

W2 = system: W2
How it was run: as §1

Measured: Potency
Potency is read from the fitted curve at half-maximal effect.

C/C=C\C[C@H](C)[C@H](O)[C@H]1C(=O)N[C@@H](CC)C(=O)N(C)CC(=O)N(C)[C@@H](CC(C)C)C(=O)N[C@@H](C(C)C)C(=O)N(C)[C@@H](CC(C)C)C(=O)N[C@@H](C)C(=O)N[C@@H](C)C(=O)N(C)[C@@H](CC(C)C)C(=O)N(C)[C@@H](CC(C)C)C(=O)N(C)[C@@H](C(C)C)C(=O)N1C
active: CP265 3.55 µM | CP266 10.7 µM | CP268 15.1 µM | CP269 6.01 µM | CP286 7.08 µM | CP291 10.7 µM | CP297 4.78 µM | CP305 6.01 µM | CP325 7.57 µM | CP329 6.01 µM | CP335 4.26 µM | DFO2036 2.51 µM | DIV14 6.75 µM | DIV17 8.49 µM | DIV30 13.5 µM | Dd2 5.01 µM | ECU 2.24 µM | HB3 7.08 µM | ICS 3.98 µM | N140 2.82 µM | P93_24 5.01 µM | P94_40 5.01 µM | PAD 3.55 µM | PC15 11.2 µM | PC26 6.75 µM | SC27B 2.82 µM | TAB109 3.55 µM | TAB113 3.55 µM | TAB165 4.47 µM | W2 1.9 µM
